Assay results from PubChem BioAssay.
Active and inactive are the calls of the source.

Tested on: not listed separately
Assay: CREB reporter modulators under forskolin, primary screen, cell-based, PC12, CRE-LacZ reporter, forskolin-stimulated (AID 1146);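 note: PC12 cells with 6xCRE LacZ reporter stimulated by forskolin 10 µM; beta-galactosidase reporter signal reflecting CREB driven transcription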
Settings: luminescence, 4.5 h, higher = more signal, called active from +8 up or from −8 down

| Compound | z-score |
| --- | --- |
| CO[C@H]1COC(=O)CC=C[C@@H](C)COC(=O)[C@@H](C)NC(=O)CC=C[C@@H]1C | -1.09 (inactive) |
| C=CCN1C(=O)[C@@]2(O[C@@H](CCn3cc([C@H](O)c4ccccc4)nn3)[C@H]([Si](C)(C)c3ccc(OC)cc3)[C@H]2C)c2cc(N3CCOC3=O)ccc21 | -1.73 (inactive) |
| CCCC/C=C/[C@H]([C@@H](O)Cc1ccccc1)N(CC#Cc1ccccc1)Cc1ccccc1Br | -0.967 (inactive) |
| CCOC(=O)[C@H]1C/C=C/C[C@H](C(=O)OCC)C(=O)O[C@H]2[C@@H](OC)O[C@H](CO)[C@@H](OC(=O)Nc3ccc(Br)cc3)[C@@H]2OC1=O | -1.23 (inactive) |
| COC(=O)c1c(CC[C@@H](CO)NC(=O)N[C@H](Cn2cc(-c3cncn3C)nn2)C(C)C)oc(C(C)=O)c1C(=O)OC | -1.4 (inactive) |
| COc1ccc([Si](C)(C)[C@H]2[C@H](CCO)O[C@@]3(C(=O)N(Cc4ccc(N5CCCCC5=O)cc4)c4ccccc43)[C@@H]2C)cc1 | -2.57 (inactive) |
| O=C1c2ccccc2[C@](Cc2ccccc2I)(C(=O)O)[C@H](c2ccc(CO)cc2)N1C1CCCCC1 | -0.298 (inactive) |
| CCCNC(=O)[C@@]1(Sc2ccc(C)cc2)CC(=O)N(Cc2ccccc2Cl)[C@@H]1c1ccc(CO)cc1 | -1.43 (inactive) |
| O=C(NCC(O)CO)[C@]1(Cc2ccccc2)N=C(c2ccc(OCCCO)cc2)O[C@@H]1c1ccccc1 (some centres undefined) | -1.08 (inactive) |
| O=C(CS)NCCCCCNC(=O)[C@H]1C[C@H]2C(=O)N3CCC[C@H]3C(=O)N2[C@H]1c1ccc(O)cc1 | -1.59 (inactive) |
| COc1cccc([C@H]2N[C@H](C(=O)O)CC[C@@H]2C)c1 | -1.61 (inactive) |
| CC(C)[Si]1(C(C)C)O[C@@H](c2ccccc2)c2cc(C3CC3)nc(-c3ccc(Oc4ccccc4)cc3)c21 | -0.59 (inactive) |
| CC(=O)Nc1ccc([C@H]2[C@H](C)CC[C@H]3C(=O)N4[C@@H](CC[C@@H](C)[C@@H]4c4ccc(NC(C)=O)cc4)C(=O)N32)cc1 | -0.876 (inactive) |
| COc1cc2c(cc1OC)CN(C(=O)[C@@H]1[C@H]3C(=O)O[C@H](c4ccccc4)[C@H](c4ccccc4)N3[C@H](c3ccccc3OCCO)[C@@]13C(=O)Nc1ccccc13)CC2 | -1.31 (inactive) |
| [N-]=[N+]=NCc1ccccc1C[C@@]1(C(=O)N2CCOCC2)N=C(c2ccc(OCCCO)cc2)O[C@@H]1c1ccccc1N=[N+]=[N-] | -1.23 (inactive) |
| C=CC[C@]1(C(=O)OC)N=C(c2ccc(OCCCO)cc2)O[C@H]1c1ccccc1CN=[N+]=[N-] | -0.911 (inactive) |
| CO[C@]12C=C(Br)[C@@H](C[C@@H]1c1ccccc1)[C@@]1(CO1)C2=O | 2 (inactive) |
| C[C@]1(C(=O)NCc2ccccc2)c2ccccc2C(=O)N(Cc2cc(C(F)(F)F)cc(C(F)(F)F)c2)[C@H]1c1ccc(CO)cc1 | -1.41 (inactive) |

Biological target: Streptavidin (Streptomyces avidinii) (UniProt P22629)
Assay: streptavidin binders on small-molecule microarray, primary screen, artefact control for SMM compound annotation, biophysical, 635/667 nm fluorescence (AID 1147);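 note: signal reflects streptavidin binding to arrayed compounds as a control protein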
Settings: streptavidin binding, higher = more signal

Streptavidin (Streptomyces avidinii), sequence (P22629 whole entry, looked up): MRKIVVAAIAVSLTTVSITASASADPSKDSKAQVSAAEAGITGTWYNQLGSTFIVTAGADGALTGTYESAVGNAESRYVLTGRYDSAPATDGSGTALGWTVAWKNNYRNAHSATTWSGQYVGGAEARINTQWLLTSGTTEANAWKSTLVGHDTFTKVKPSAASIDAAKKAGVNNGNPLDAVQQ

| Compound | composite z-score |
| --- | --- |
| C=C(COC)/C(=C/C[C@@H](OC(C)=O)c1cccc(OCCO)c1)c1cc(C(=O)OC)ccc1OC | -0.798 |
| CC(C)(C)OC(=O)CC[C@]1(C(=O)NCCN2CCOCC2)N=C(c2ccc(OCCCO)cc2)O[C@H]1c1ccccc1CN=[N+]=[N-] | 0.225 |
| CC(=O)NCCCC[C@@H]1NC(=O)[C@@H]2C[C@H](C(=O)NCCCCCCN(C)C)[C@H](c3ccc(O)cc3)N2C1=O | 1.24 |
| Cc1ccc(S[C@]2(C(=O)O)CC(=O)N(Cc3ccccc3)[C@@H]2c2ccc(CO)cc2)cc1 | -0.185 |
| O=C1c2ccccc2[C@](Cc2ccccc2I)(C(=O)NCC(F)(F)F)[C@H](c2ccc(CO)cc2)N1Cc1ccccc1C(F)(F)F | 0.59 |
| O=C1OCCC=C[C@H]2OC34C=CCN(Cc5ccccc5)C(=O)[C@H]3N(CCO)C(=O)[C@@H]4C12 (some centres undefined) | -0.88 |
| C=CCNC(=O)[C@H]1[C@@H]2C(=O)O[C@@H](c3ccccc3)[C@@H](c3ccccc3)N2[C@@H](c2ccccc2OCCO)[C@]12C(=O)N(C(=O)OCCOC)c1ccc(C#CCC(C(=O)OC)C(=O)OC)cc12 | -0.204 |
| COc1ccc([Si](C)(C)[C@H]2[C@H](CC(=O)N3Cc4ccccc4C[C@H]3CO)O[C@@]3(C(=O)N(Cc4cccc(N5CCOC5=O)c4)c4ccccc43)[C@@H]2C)cc1 | 0.0303 |
| CC(C)N1CC=CC23O[C@@H]4/C=C\CCCOC(=O)C4[C@H]2C(=O)N(CCO)[C@@H]3C1=O (some centres undefined) | -0.0353 |
| CC(C)CN1C(=O)[C@@]2(Cc3ccccc31)c1ccccc1C(=O)N(C1CCCCC1)[C@H]2c1ccc(CO)cc1 | -1.12 |
| COc1cccc([C@@H]2[C@@H](C)CC[C@H]3C(=O)N4[C@H](c5cccc(OC)c5)[C@@H](C)CC[C@H]4C(=O)N23)c1 | 0.258 |
| CO[C@H]1COC(=O)[C@H](Cc2ccccc2)NC(=O)CC=C[C@@H](C)[C@H](OC)COC(=O)CC=C[C@@H]1C | -0.129 |
| CO[C@H]1COC(=O)[C@@H](OCc2ccccc2)C=C[C@H](C)[C@@H](OC)COC(=O)[C@H](OCc2ccccc2)C=C[C@@H]1C | -0.0864 |
| O=C1O[C@@H](c2ccccc2)[C@@H](c2ccccc2)N2[C@@H](c3ccc(O)cc3)[C@]3(C(=O)Nc4ccccc43)[C@@H](C(=O)N3CCN(c4ncccn4)CC3)[C@H]12 | -0.6 |
| O=C1O[C@@H](c2ccccc2)[C@@H](c2ccccc2)N2[C@@H](c3ccc(O)cc3)[C@]3(C(=O)Nc4ccc(C#CC5(O)CCCCCC5)cc43)[C@@H](C(=O)Nc3nc4ccccc4s3)[C@H]12 | 1.99 |
| C=CC[C@]1(C(N)=O)N=C(c2ccc(OCCCO)cc2)O[C@H]1c1ccccc1CN=[N+]=[N-] | 1.42 |
| COCCOC(=O)N1C(=O)[C@@]2(c3cc(C#CCCO)ccc31)[C@H](C(=O)N1CCCCCCC1)[C@H]1C(=O)O[C@H](c3ccccc3)[C@H](c3ccccc3)N1[C@@H]2c1ccc(O)cc1 | 1 |
| C=CCOC(=O)[C@@H]1[C@H]2C(=O)O[C@H](c3ccccc3)[C@H](c3ccccc3)N2[C@H](c2ccc(OCCOC(=O)[C@H]3C[C@H]4C(=O)N5CCC[C@H]5C(=O)N4[C@H]3c3ccc(O)cc3)cc2)[C@@]12C(=O)Nc1ccccc12 | 0.239 |

| Compound | composite z-score |
| --- | --- |
| CO[C@H]1COC(=O)CC=C[C@@H](C)COC(=O)[C@@H](C)NC(=O)CC=C[C@@H]1C | -0.697 |
| C=CCN1C(=O)[C@@]2(O[C@@H](CCn3cc([C@H](O)c4ccccc4)nn3)[C@H]([Si](C)(C)c3ccc(OC)cc3)[C@H]2C)c2cc(N3CCOC3=O)ccc21 | -0.349 |
| CCCC/C=C/[C@H]([C@@H](O)Cc1ccccc1)N(CC#Cc1ccccc1)Cc1ccccc1Br | -0.951 |
| CCOC(=O)[C@H]1C/C=C/C[C@H](C(=O)OCC)C(=O)O[C@H]2[C@@H](OC)O[C@H](CO)[C@@H](OC(=O)Nc3ccc(Br)cc3)[C@@H]2OC1=O | 0.521 |
| COC(=O)c1c(CC[C@@H](CO)NC(=O)N[C@H](Cn2cc(-c3cncn3C)nn2)C(C)C)oc(C(C)=O)c1C(=O)OC | 0.341 |
| COc1ccc([Si](C)(C)[C@H]2[C@H](CCO)O[C@@]3(C(=O)N(Cc4ccc(N5CCCCC5=O)cc4)c4ccccc43)[C@@H]2C)cc1 | -0.0077 |
| O=C1c2ccccc2[C@](Cc2ccccc2I)(C(=O)O)[C@H](c2ccc(CO)cc2)N1C1CCCCC1 | 0.947 |
| CCCNC(=O)[C@@]1(Sc2ccc(C)cc2)CC(=O)N(Cc2ccccc2Cl)[C@@H]1c1ccc(CO)cc1 | 0.124 |
| O=C(NCC(O)CO)[C@]1(Cc2ccccc2)N=C(c2ccc(OCCCO)cc2)O[C@@H]1c1ccccc1 (some centres undefined) | 1.38 |
| O=C(CS)NCCCCCNC(=O)[C@H]1C[C@H]2C(=O)N3CCC[C@H]3C(=O)N2[C@H]1c1ccc(O)cc1 | -1.13 |
| COc1cccc([C@H]2N[C@H](C(=O)O)CC[C@@H]2C)c1 | 0.158 |
| CC(C)[Si]1(C(C)C)O[C@@H](c2ccccc2)c2cc(C3CC3)nc(-c3ccc(Oc4ccccc4)cc3)c21 | -0.646 |
| CC(=O)Nc1ccc([C@H]2[C@H](C)CC[C@H]3C(=O)N4[C@@H](CC[C@@H](C)[C@@H]4c4ccc(NC(C)=O)cc4)C(=O)N32)cc1 | 0.627 |
| COc1cc2c(cc1OC)CN(C(=O)[C@@H]1[C@H]3C(=O)O[C@H](c4ccccc4)[C@H](c4ccccc4)N3[C@H](c3ccccc3OCCO)[C@@]13C(=O)Nc1ccccc13)CC2 | 0.0797 |
| [N-]=[N+]=NCc1ccccc1C[C@@]1(C(=O)N2CCOCC2)N=C(c2ccc(OCCCO)cc2)O[C@@H]1c1ccccc1N=[N+]=[N-] | 1.43 |
| C=CC[C@]1(C(=O)OC)N=C(c2ccc(OCCCO)cc2)O[C@H]1c1ccccc1CN=[N+]=[N-] | -1.12 |
| CO[C@]12C=C(Br)[C@@H](C[C@@H]1c1ccccc1)[C@@]1(CO1)C2=O | 0.4 |
| C[C@]1(C(=O)NCc2ccccc2)c2ccccc2C(=O)N(Cc2cc(C(F)(F)F)cc(C(F)(F)F)c2)[C@H]1c1ccc(CO)cc1 | 0.157 |
